# Compound activity deposited in PubChem by National Center for Advancing Translational Sciences (NCATS).
# Cycloheximide cs: counter-screen for Shiga toxin inhibitors: cycloheximide protein synthesis inhibition; max response, %; cell reporter, cycloheximide protein synthesis inhibition counterscreen; actives 12% (n = 300,000); in the data active = max response mostly above about 13%, no sharp cut-off; inactive = mostly below about 14%; note: read at 38.3 µM for the half of the compounds with a filed dose; 0% is about no effect
# Pf growth 48h: P. falciparum growth inhibition at 48 hours (one generation); P. falciparum luciferase growth in erythrocytes, 48 h; Potency, µM (highest dose often 28.7 µM), without a hit: top-dose activity change, negative = inhibition, hits mostly inhibitors; actives 5.9% (n = 310,000); note: potency is the fitted concentration of half-maximal effect; % is set by controls: 0 for no effect and ±100 for the full control effect
#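 Erythrocytes infected with P. falciparum carrying an integrated firefly luciferase reporter (2% hematocrit, 0.1% parasitemia final) were exposed to compounds in RPMI 1640 with 0.5% Albumax at 37 C, 5% CO2. Growth inhibition was scored as reduced luminescence.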
# SARS PLpro yeast: inhibitors of SARS-CoV papain-like protease in yeast | Potency, µM (top dose mostly 32.9 µM), for inactives: at the top dose activity, positive = growth rescue, actives largely listed as activators | S. cerevisiae expressing SARS-CoV PLpro, growth rescue | AID 485353 | actives 0.19% (n = 330,000); calls by dose curve; note: potency is the fitted concentration of half-maximal effect; 0% is about no effect; nearly all actives have a fitted effect of over 55% in size
# Pf growth 96h: P. falciparum growth inhibition at 96 hour, primary screen for plastid delayed-death inhibitors. P. falciparum luciferase reporter growth, 96 h. AID 504834. Potency, µM (titrated, usually from 28.7 µM), without a hit: at the highest dose activity change, negative = inhibition, hits mostly inhibitors. actives 6.9% (n = 320,000); note: potency is the fitted concentration of half-maximal effect; % is set by controls: 0 for no effect and ±100 for the full control effect
#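 Delayed-death screen, second-generation endpoint: infected erythrocytes, 2% hematocrit, 0.05% parasitemia final; 96 hours at 37 C, 5% CO2; luciferase detection reagent; luminescence decrease equals reduced growth.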
# Shiga inhibitor: Shiga toxin inhibition | actives 9.2% (n = 290,000) | inhibition, % at 38.7 µM | Vero cells, Shiga toxin protein synthesis inhibition reporter; in the data active = inhibition mostly above about 28%, no sharp cut-off; inactive = mostly below about 43%; note: 0% is about no effect
# AMA1-RON2 inh: AMA1-RON2 (P. falciparum) interaction inhibition | AlphaScreen AMA1-biotinylated RON2 peptide binding | AID 720542 | actives 0.2% (n = 360,000) | Potency, µM (doses to about 58.2 µM), for the others: at the top dose activity change, negative = inhibition, usual class: inhibitors;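 note: potency is the fitted concentration of half-maximal effect; 0% = vehicle wells and -100% = peptide control; nearly all actives have a fitted effect of over 45% in size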
#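 AMA1 (3D7) with his tag at 25 nM final met compounds first, then biotinylated RON2 peptide at 25 nM; detection used donor plus acceptor beads, 10 µg/mL apiece, read by AlphaScreen after 30 min at room temperature.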
# * hit, by the source's call; ? = inconclusive; . = no result shown. Sampled rows, rich in hits. Any-hit rate of the full collection: about 19%. Unless noted, calls come from the whole dose curve; as a rule, active = well fitted curve in the direction sought with a large enough effect; inconclusive = small, poorly fitted or top-dose-only effect, or another doubt; inactive = no such curve, though single readings can be large; an effect the other way counts as inactive or inconclusive.
SMILES,Cycloheximide cs,Pf growth 48h,SARS PLpro yeast,Pf growth 96h,Shiga inhibitor,AMA1-RON2 inh
Cc1ccc(C(=O)O)cc1NC(=O)C1CCCN1S(=O)(=O)c1cccc2nsnc12 (stereo not given),-1,.,4%,17µM*,16,-5%
C=CCn1c(SCC(=O)Nc2ccc3c(c2)OCCO3)nnc1-c1ccccn1,-2,9%,-9%,0%,27,-21%
COc1ccc(-c2nc3ccccc3[nH]2)cc1,25*,.,-29%,-24%,27,0%
O=C(NCC(c1ccco1)N1CCN(c2ccccc2F)CC1)C1CCCCC1 (stereo not given),.,12µM*,-2%,-23%,.,17%
CCc1ccc(NC(=O)CSc2nc(NS(=O)(=O)c3ccccc3)cc(=O)[nH]2)cc1,-1,?,1%,4.1µM*,-13,-13%
CC1CN(C(=O)c2ccc(COc3ccc(C(C)C)cc3)o2)CC(C)O1 (stereo not given),54*,23%,0%,-5%,195*,5%
CCCCN1CC(=O)N2[C@H](c3ccc(OC)cc3)[C@@H]3C(=O)N(CC)C(=O)[C@@H]3[C@]2(Cc2ccccc2)C1=O,-3,4%,-2%,53%,1,-5%
O=C(/C=C/c1cccs1)c1cc(Cl)ccc1O,7,?,-1%,-5%,4,?
Cc1cc(NC(=S)NC(=O)C2CC2)ccc1Br,51*,7%,-58%,-9%,128*,22%
Cc1cc(C)c(NC(=O)CNC(=O)CN(C)Cc2ccc(Br)s2)c(C)c1,.,?,3%,?,.,7%
CC(C)(C)C(=O)OCC1OC(n2cnc(C(N)=O)n2)C(O)C1O (stereo not given),1,10%,-1%,19%,-2,-24%
COc1ccc(C2/C(=C(/O)c3ccc(Br)cc3)C(=O)C(=O)N2C)cc1OC (stereo not given),-1,18%,10%,?,-7,-5%
COc1cnc(SCc2ccc(Cl)cc2)nc1Cl,10,21%,-25%,?,19,71%
Nc1cc(-c2ccc(Cl)cc2)nn1S(=O)(=O)c1cccc2nsnc12,-6,.,1%,?,-13,-26%
CC1(C(=O)NS(=O)(=O)c2cccs2)CCN1C(=O)Cc1ccccc1 (stereo not given),.,.,.,.,.,-5%
CC(=O)Nc1ccc(S(=O)(=O)N2CCN(Cc3csc(C)n3)CC2)cc1,-2,0%,-2%,0%,-10,6%
O=C(c1ccc(F)cc1)c1c[nH]c(C(=O)NCc2ccco2)c1,2,25%,2%,38%,2,-2%
COc1cccc(NS(=O)(=O)c2ccc3[nH]cc(C(=O)NC(C)c4ccccc4)c(=O)c3c2)c1 (stereo not given),51,.,.,.,5,.
COC(=O)Cn1c(=NC(=O)CSCC(=O)NC2CCCCC2)sc2cc(OC)ccc21,-6,?,6%,?,-18,0%
Cc1nc2ccc(NC(=O)c3cccs3)cc2c(=O)n1Cc1ccc(Cl)cc1,0,?,-14%,3.3µM*,-3,-6%
CNc1nnc(-c2ccc(OC)cc2)s1,33*,65%,-2%,2%,78*,-1%
Cc1ccc(N=Nc2ccc(O)c3ncccc23)cc1C,28*,?,9%,?,100*,83%
COc1cc2c(cc1OC)-c1cc(NC3CCCCCCC3)nc(=O)n1CC2,-4,?,14%,7.4µM*,-4,0%
CCC(C(=O)Nc1c(C)cccc1C)n1c(-c2cnc(C)cn2)nc2ccccc21 (stereo not given),.,.,.,.,.,89%
O=C(c1ccccc1)N1CCN(c2ncnc3c(-c4ccccc4)nsc23)CC1,-1,-29%,-1%,19%,-17,0%
Cc1nonc1NC(=O)c1oc2ccc(F)cc2c1C,-7,5%,-4%,-16%,-3,1%
COC(=O)N/N=C/c1cc(N=Nc2ccccc2)ccc1O,25*,?,-1%,?,47,71%
CCC(C(=O)C(C)C(O)C(C)CCc1ccc(C)c(O)c1C(=O)O)C1OC(CC)(C2CC[C@@](O)(CC)C(C)O2)CC1C (stereo not given in full),.,0.38µM*,.,0.38µM*,.,.
COc1ccc(NC(=O)CSc2nccn2Cc2ccco2)cc1OC,27*,65%,1%,17%,36*,-4%
